Over roughly 18,000 sequences, “log2 normalized intensity” has its median near 0.39; the highest 2% begin near 6.6. What follows is part of a selection rich in the highest values, with near analogues and random picks from the rest.

This experiment concerns the target T1, HNF4alpha2 (COS-7 nuclear extract) (Homo sapiens, UniProt P41235 1-474).
T1 sequence: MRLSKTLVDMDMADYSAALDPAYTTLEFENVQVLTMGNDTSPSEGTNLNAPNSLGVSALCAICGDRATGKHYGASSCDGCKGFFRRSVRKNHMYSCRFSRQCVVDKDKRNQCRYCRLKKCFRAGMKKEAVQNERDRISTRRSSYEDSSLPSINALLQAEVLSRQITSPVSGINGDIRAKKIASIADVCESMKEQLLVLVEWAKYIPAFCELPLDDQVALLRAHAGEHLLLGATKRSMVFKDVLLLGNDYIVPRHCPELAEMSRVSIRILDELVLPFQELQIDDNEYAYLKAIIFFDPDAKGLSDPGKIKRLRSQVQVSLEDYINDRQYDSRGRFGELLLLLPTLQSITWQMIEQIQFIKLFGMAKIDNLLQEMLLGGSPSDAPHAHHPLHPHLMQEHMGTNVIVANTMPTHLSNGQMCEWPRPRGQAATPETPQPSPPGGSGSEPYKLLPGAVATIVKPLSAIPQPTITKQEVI
Nature of the experiment: protein-binding microarray; COS-7 nuclear extract on double-stranded Agilent 4x180k PBM; binding buffer, salt, pH and temperature not given in the material; high values mean tight binding. Conditions: chain copies: 2; label: 3' end of strand 1 on the slide; dsDNA, one strand shown. The gist of the method: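 Nuclear extracts came from COS-7 cells transiently transfected by CaPO4 with a human HNF4α isoform expression vector. They were applied to a custom Agilent SurePrint G3 4x180k array of ~60-nt oligonucleotides, made double-stranded, with ~44,000 test sequences spotted in quadruplicate. Bound HNF4α was imaged at 2-µm resolution on an Agilent G2565CA scanner. Binding signal was taken as background-corrected, normalized gProcessedSignal from Agilent software.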
With “GAAGGAGAGAGAGGGAGAGTGGCCTTTGGAGCCTAGGGAGATTAGAGTATCGGTCGA”, the binding signal was 2.89 log2 normalized intensity.
“TTCCTGCATTAACATCAACATGGACTTTGAGCCTAGGGAGATTAGAGTATCGGTCGA”: the binding signal was found to be 8.62 log2 normalized intensity.
For “AATATTCTGGCTTCTCGTGAGTATTTTTTCGCCTAGGGAGATTAGAGTATCGGTCGA” the value was 0.954 log2 normalized intensity; for “TGCTTCTTGGCCTCTTTGTTTACACTGTGAGCCTAGGGAGATTAGAGTATCGGTCGA”, 1.53 log2 normalized intensity.
As for “AAAACATATTTGCATAATGGAGCAAAGGTCGCCTAGGGAGATTAGAGTATCGGTCGA”, the binding signal was 5.4 log2 normalized intensity.
“GTCTGTTGACCTTTGGCCAAGGGCAGTGTTGCCTAGGGAGATTAGAGTATCGGTCGA”: the binding signal was 6.71 log2 normalized intensity.
On to “ATGCCAGATGACCTTTGCCCTTGACTTTTTGCCTAGGGAGATTAGAGTATCGGTCGA”, for which the binding signal is 8.55 log2 normalized intensity.
As to “TTTCAAGAATGGAGAAAACAACATTCCTTGGCCTAGGGAGATTAGAGTATCGGTCGA”, the binding signal was -0.213 log2 normalized intensity.
As for “ATTCTCACCACTAGGAAACTGACCTTTGCTGCCTAGGGAGATTAGAGTATCGGTCGA”, the binding signal came out at 5.16 log2 normalized intensity.
Turning to “AGTAACCTGACCCCCAGTGGAATGTGCCCTGCCTAGGGAGATTAGAGTATCGGTCGA”, the binding signal came to 3.87 log2 normalized intensity.
The figure for “AACTTCTTCCAATGAAAGGTTAACCTGCTGGCCTAGGGAGATTAGAGTATCGGTCGA” is 1.36 log2 normalized intensity; for “ACGCCCCACCCCCTCCACCCCTGCCTTTCAGCCTAGGGAGATTAGAGTATCGGTCGA” it is 6.39 log2 normalized intensity.
With “ATGTGACCTTTTGGACCACAGAGTGACCTGGCCTAGGGAGATTAGAGTATCGGTCGA”, the binding signal worked out at 5.16 log2 normalized intensity.
As for “TATTTGGATAATGTGCCCTTTGTACCTGGGGCCTAGGGAGATTAGAGTATCGGTCGA”, the binding signal came out at 7.01 log2 normalized intensity.
The figure for “TTGGCTCTTATGTCCCTCCTGACCTTTGGAGCCTAGGGAGATTAGAGTATCGGTCGA” is 8.6 log2 normalized intensity.
For “TTTTCTTGGACTTTGGTCATCCTTTACTTTGCCTAGGGAGATTAGAGTATCGGTCGA”, the binding signal turned out to be 6.04 log2 normalized intensity.
In the case of “ATGCTATCTCCCAGTTCTTTTGACCTTTGCGCCTAGGGAGATTAGAGTATCGGTCGA”, the binding signal was 7.68 log2 normalized intensity.
Take “TAGATAAGAGCTGAGGAAGTGCTGACCTTTGCCTAGGGAGATTAGAGTATCGGTCGA”: the binding signal is 5.77 log2 normalized intensity.
For “TTGGAGAATGCCTTTTGTGTAGGAGTACACGCCTAGGGAGATTAGAGTATCGGTCGA”, the binding signal was 1.7 log2 normalized intensity.
In the case of “AAACCCAAGATTTGGTGTTACCTTTGGACTGCCTAGGGAGATTAGAGTATCGGTCGA”, the binding signal is 5.71 log2 normalized intensity.
With “AAGCTTCACAAAGGGCTGAGGTTAAAGTCCGCCTAGGGAGATTAGAGTATCGGTCGA”, the binding signal is 6.22 log2 normalized intensity.
As for “TCATGTTCAATATACAGTTGGTATTTAGTAGCCTAGGGAGATTAGAGTATCGGTCGA”, the binding signal was determined as 1.83 log2 normalized intensity.
“CCTGATGACAACTGAATGTGACCTTTTGGAGCCTAGGGAGATTAGAGTATCGGTCGA”: the binding signal turned out to be 5.25 log2 normalized intensity.
As for “CACAGCTGGACTTTGGCTGCAAAATTTGAAGCCTAGGGAGATTAGAGTATCGGTCGA”, the binding signal amounted to 3.04 log2 normalized intensity.
For “GCTCTAGACATCGACCTTTGTGGGCTTCAGGCCTAGGGAGATTAGAGTATCGGTCGA” the value was 2.69 log2 normalized intensity.
For “TCCCTTTAGTGGAGTATAGGAACATGAACTGCCTAGGGAGATTAGAGTATCGGTCGA”, the binding signal worked out at 1.96 log2 normalized intensity.
Consider “CCACTGCGACCTTTGCCCTCCCTAAATCCAGCCTAGGGAGATTAGAGTATCGGTCGA”, for which the binding signal stood at 6.95 log2 normalized intensity.
In the case of “CTAGGCTCCAGGGCACTGCCCTTTGGAACCGCCTAGGGAGATTAGAGTATCGGTCGA”, the binding signal was found to be 6.71 log2 normalized intensity.
On to “ATAGGAGGATTTTATTCAGGTGGCCACTGGGCCTAGGGAGATTAGAGTATCGGTCGA”, for which the binding signal was determined as 1.03 log2 normalized intensity.
With “CGCATTTCTGCTTCTTCTCATTCTTGGAATGCCTAGGGAGATTAGAGTATCGGTCGA”, the binding signal was 1.39 log2 normalized intensity.
On to “AATGGGCAAAGGTCACAAGAGGTGCTGTGTGCCTAGGGAGATTAGAGTATCGGTCGA”, for which the binding signal was determined as 4.69 log2 normalized intensity.
For “CAAATGAATAATCCCCTCCTGGACTTTGGTGCCTAGGGAGATTAGAGTATCGGTCGA” the value was 4.73 log2 normalized intensity; for “AGGAATTCTGATCTTTGACCTCTCCAGGGTGCCTAGGGAGATTAGAGTATCGGTCGA”, 5.99 log2 normalized intensity.
On to “GGACTTGATCCATTCTACCCCTGTGGTTGAGCCTAGGGAGATTAGAGTATCGGTCGA”, for which the binding signal came to 2.25 log2 normalized intensity.
For the sequence “CAGTTGACCTTTGAACACCACAAGTTTGAAGCCTAGGGAGATTAGAGTATCGGTCGA”, the binding signal was 6.31 log2 normalized intensity.
The figure for “GCCCTCCCCCAGAGAGAACAGTCCTACAAAGCCTAGGGAGATTAGAGTATCGGTCGA” is 2.08 log2 normalized intensity; for “ACTTTGAGGTGTTCTCTGGGGTTAGCCAAAGCCTAGGGAGATTAGAGTATCGGTCGA” it is 1.59 log2 normalized intensity; for “GACTCCAGTGATCTTATCGCCTAGTACTCCGCCTAGGGAGATTAGAGTATCGGTCGA” it is -0.841 log2 normalized intensity.
On to “TTTTCCACCCTCCCCTCCCCCTCCTCCCCTGCCTAGGGAGATTAGAGTATCGGTCGA”, for which the binding signal is 7.13 log2 normalized intensity.
For “GTGGGAGAAAGCTTTGGACTTTGGGCTGTGGCCTAGGGAGATTAGAGTATCGGTCGA”, the binding signal worked out at 5.72 log2 normalized intensity.
Regarding “CAGTTTGGACTTTGATCCTGATGACTGCAGGCCTAGGGAGATTAGAGTATCGGTCGA”, the binding signal was 7.49 log2 normalized intensity.
For “AGCCTACCCACCCACACCTCCCCTTTGTTTGCCTAGGGAGATTAGAGTATCGGTCGA”, the binding signal was 3.59 log2 normalized intensity.

The record behind these values is PMC10726135, “HNF4α isoforms regulate the circadian balance between carbohydrate and lipid metabolism in the liver”.
